aSyn UTR act: Activators via SNCA 5'UTR binding, MLPCN | AID 1814 | alpha-synuclein 5'UTR reporter, activators screen | activity score, % (tested at 7.5 µM), hits read low | hit rate 7.1% among 300,000; in the data active means activity score below about -60%
Of the large screens only hits and unclear results are named; the others gave an inactive call. Only a sample is shown.

CCSc1nc2ccccc2n1C(=O)/C=C/c1ccc(OC)c(OC)c1	aSyn UTR act -168
CC1Sc2ccc(C(=O)Nc3ccccc3OC(F)F)cc2NC1=O (configuration not stated)	aSyn UTR act -81
O=C(CSc1nccn1-c1ccccc1)c1ccc(Cl)cc1	aSyn UTR act -111
O=C(Nc1cccnc1)c1ccc(N2CCCC2)c([N+](=O)[O-])c1	aSyn UTR act -87.1
O=C(Nc1ccccc1)Nc1csc2ccccc12	aSyn UTR act -165
CCOC(=O)C1C(=O)C=C(Nc2ccccc2F)CC1c1ccccc1 (configuration not stated)	aSyn UTR act -114
COc1cc2c(cc1OC)CN(C(=O)c1cc3ccccc3oc1=O)CC2	aSyn UTR act -98.8
O=C(NC(=S)Nc1cccc(Cl)c1N1CCCC1)c1ccc(-c2cccc([N+](=O)[O-])c2)o1	aSyn UTR act -63
O=C(CSc1ccc(Br)cc1)N1CCOCC1	aSyn UTR act -65
O=C(Nc1ccc(Cl)cn1)C1COc2ccccc2O1 (configuration not stated)	aSyn UTR act -137
O=C(Cc1ccc(N2CCNC2=O)cc1)N1CCCC(Nc2cccc(F)c2)C1 (configuration not stated)	none
COc1ccc(CNC(=O)CSCc2ccccc2Cl)cc1	aSyn UTR act -62
CS(=O)(=O)c1ccc2nc(NC(=O)Nc3ccccc3F)sc2c1	aSyn UTR act -108.8
S=C(N/N=C/c1ccc2c(c1)OCO2)NC1CC2CCC1C2 (configuration not stated)	aSyn UTR act -128
O=C(N[C@@H](Cc1c[nH]c2ccccc12)C(=O)NC1CC1)c1ccccc1Cl	aSyn UTR act -160
Cc1nnc(NC(=O)c2ccc3c(c2)OCO3)s1	aSyn UTR act -150
COc1cc2c(cc1OC)C(c1cccs1)N(C(=S)NC(C)C)CC2 (configuration not stated)	aSyn UTR act -74
O=C(Nc1ccccc1)Nc1ccc(-n2ccc(C(F)(F)F)n2)cc1	aSyn UTR act -276.6
Cc1nc(-c2ccc([N+](=O)[O-])cc2)nc2[nH]ccc(=O)c12	aSyn UTR act -202
COc1cccc(/C=N/Nc2snc(SC)c2C#N)c1O	aSyn UTR act -157
COc1ccc(-c2nnc3sc(C4CCCCC4)nn23)cc1OC	none
Cc1cc(C)cc(N(C(=O)c2cc3ccccc3oc2=O)C2C=CS(=O)(=O)C2)c1 (configuration not stated)	aSyn UTR act -126
CCOc1cnc(-c2ccc(Cl)cc2)o1	aSyn UTR act -105.1
Cc1cc(C)n(-c2nc(N(c3ccccc3)c3ccccc3)nc(-n3nc(C)cc3C)n2)n1	none
COc1ccc(-c2ccc3sc4ccccc4c(=O)c3c2)cn1	aSyn UTR act -81
Cc1ccc(-c2csc(N)n2)s1	aSyn UTR act -71
CCOC(=O)c1[nH]c2ccc(OC)cc2c1C	aSyn UTR act -122.3
COc1ccc(-n2c(C)cc(C(=O)CCl)c2C)cc1	none
Cc1ccc(C(=O)c2sc3nc4c(cc3c2N)CCC4)cc1	aSyn UTR act -132
O=C(COn1nnc2ccccc21)N1CCN(Cc2ccccc2)CC1	aSyn UTR act -66
CCCCc1c(O)nc(SCC(=O)c2ccccc2)[nH]c1=O	aSyn UTR act -87.1
COc1ccc2c(c1)CC/C(=C/c1ccccn1)C2=O	aSyn UTR act -81
CCCCNC(=S)NNC(=O)c1csc(C)c1	aSyn UTR act -63
COc1cc(OC)c(C2CC(=O)N3CN(c4ccc(C)cc4)CSC3=C2C#N)cc1OC (configuration not stated)	aSyn UTR act -127.1
COc1cccc(NC(=O)NCc2ccccc2Cl)c1	aSyn UTR act -73
Cc1ccc2c(c1)c1nc3ccccc3nc1n2C	aSyn UTR act -90.2
CC(=O)Nc1ccc(SCc2ncc(-c3ccccc3)o2)cc1	aSyn UTR act -130
c1ccc2oc(NC3=NCN(C4CCCCC4)CN3)nc2c1	aSyn UTR act -174
O=C1c2ccccc2CN1c1ccccc1	aSyn UTR act -107.3
CCOC(=O)c1sc(=NC(=O)COc2ccccc2)n(C)c1C	aSyn UTR act -90
Cc1ccc(C)c(NC(=O)c2cc(=O)c3ccccc3o2)c1	aSyn UTR act -134
Cc1ccc(Oc2ccc(NC(=O)c3ccco3)cc2)cc1	aSyn UTR act -123
COc1cc(OC)c(OC)cc1CN1CCCC(C(=O)c2ccccc2SC)C1 (configuration not stated)	none
CCOC(=O)NC(=O)CSc1nc(-c2ccc(C)c(C)c2)cn1-c1ccccc1	aSyn UTR act -154.2
CC(C)c1cc(C(=O)Nc2cc(Cl)ccc2O)no1	aSyn UTR act -290.0
O=C(Nc1ccccc1)c1ccc(NCC2CCCO2)c([N+](=O)[O-])c1 (configuration not stated)	aSyn UTR act -125.2
CCN(CC)c1ccc(N=Cc2ccc([N+](=O)[O-])o2)cc1	aSyn UTR act -79.8
COc1cn(-c2ccccc2)nc1C(=O)Nc1ccc(C)cc1	aSyn UTR act -90
Fc1ccc(-c2nc3c(Cl)cc(C(F)(F)F)cn3c2Cl)cc1	aSyn UTR act -111.5
N=c1c2c(n(Cc3ccc(Br)cc3)c3c1CCC3)CCCC2	none
O=C(/C=C/c1ccc(OCc2ccccc2)c(OCc2ccccc2)c1)c1cccnc1	aSyn UTR act -62
c1ccc(-c2noc(-c3cccnc3)n2)cc1	aSyn UTR act -198.5
CC(=O)NC(=S)Nc1sc2c(c1C#N)CCCCC2	aSyn UTR act -119.5
Cc1ccc(-c2cc(N)n[nH]2)cc1	aSyn UTR act -73
Cn1/c(=N\NC(=O)C2CCCCC2)sc2ccccc21	aSyn UTR act -141.5
Cn1cc(/C=C(\NC(=O)c2ccccc2Cl)C(=O)NCCN2CCOCC2)c2ccccc21	aSyn UTR act -72
COc1cccc(C(=O)CSc2nccn2C)c1	aSyn UTR act -84.1
CN1Cc2c(N3CCOCC3)nc3sc(C(=O)c4ccc(Br)cc4)c(N)c3c2CC1(C)C	none
CCN(CC)CCN(C(=O)c1cc2c(ccc3ccccc32)oc1=O)c1nc2cc3c(cc2s1)OCCO3	none
O=c1oc2ccccc2cc1-c1csc(Nc2nc3ccc(F)cc3s2)n1	aSyn UTR act -115
CNC(=S)N/N=C/c1ccc2c(c1)OCCO2	aSyn UTR act -73
Cc1ccc(-c2nc(NCCN3CCOCC3)c3ccccc3n2)cc1	aSyn UTR act -138
CC(=O)c1cccc(NC(=S)NC(=O)c2ccc(Cl)cc2)c1	aSyn UTR act -131
CC(C)(C)c1ccc(/C=C/C(=O)Nc2nncs2)cc1	aSyn UTR act -88
Cc1[nH]c2ccccc2c1C(=O)/C=C/c1ccccc1Cl	aSyn UTR act -453
O=C(CSc1nnc(NC(=O)c2ccccc2Cl)s1)Nc1ccc2c(c1)oc1ccccc12	aSyn UTR act -143.6
N/C(=N\OC(=O)c1ccc(Cl)cc1)c1ccccn1	none
COCC1CCCN(C(=O)c2cc(COc3cncc(Cl)c3)on2)C1 (configuration not stated)	aSyn UTR act -137
c1ccc2c(c1)nnn2-c1ncnc2sccc12	aSyn UTR act -147
C/C(=N\Nc1nc(N)cc(Cl)n1)c1ccc(F)cc1	aSyn UTR act -71
COc1ccc2[nH]c(C(=O)NCCc3ccccc3)cc2c1	aSyn UTR act -92
Cc1ccccc1NC(=O)N1CCCC(c2nc(-c3ccc(C(C)C)cc3)no2)C1 (configuration not stated)	aSyn UTR act -205
O=C(CSc1n[nH]c(-c2ccccc2O)n1)N1CCOCC1	aSyn UTR act -70
CCN(CC)C(=O)c1cc(-c2ccccc2OC)on1	aSyn UTR act -125
CCOC(=O)/C=C/COc1ccccc1[N+](=O)[O-]	aSyn UTR act -70
CS(=O)(=O)c1ccc2nc(NC(=O)c3ccccc3Cl)sc2c1	aSyn UTR act -108.8
O=c1nc2sc3ccccc3n2c(=O)n1-c1ccc(Cl)cc1	aSyn UTR act -189
CC(=O)c1c(C)[nH]c(C(=O)NCCC2=CCCCC2)c1C	aSyn UTR act -156

Assay outcomes from PubChem BioAssay.
